Source: the supplement of paper PMC10849652
Targets with a hit are over-represented here; the source holds about 8,800 in all. About 0.5% of all pairs of compound and target were hits. Values without a mark were called inactive.

Assays:
Assay in all cases: log2 fold change, soluble protein after heating vs DMSO (PISA); higher = thermal stabilisation; K562 lysate, 10 uM; active = over 0.2 and 3.5 SD of the protein, either way, in both replicates (recomputed)
ibrutinib = compound: C=CC(=O)N1CCC[C@@H](n2nc(-c3ccc(Oc4ccccc4)cc3)c3c(N)ncnc32)C1 [ibrutinib]
Method in brief: (§1)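 K562 pellets were dounce-homogenised in PBS pH 7.4 containing 1 mM MgCl2, and the crude extract, at 1 mg/mL protein, was exposed to 10 μM compound for 30 min. Aliquots were heated for 3 min across 48°C-58°C, pooled, brought to 0.5% NP-40 at 4°C and spun at 21,000xg for 90 min, with the supernatant taken as soluble protein. TMTpro 16plex LC-MS/MS with equalised channel sums quantified that protein. Values are log-two fold changes in thermal stability relative to solvent controls, taken from duplicates.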

[1] = compound: CC(=O)c1cnc2ccc(-c3cc(Cl)c(O)c(Cl)c3)nc2c1N[C@H]1CC[C@H](CN(C)C)CC1
Method in brief: as §1

ralimetinib = compound: CC(C)(C)Cn1c(N)nc2ccc(-c3[nH]c(C(C)(C)C)nc3-c3ccc(F)cc3)nc21 [ralimetinib]
Method in brief: as §1

[2] = compound: CC(C)(O)CC(=O)NCCn1ccc2ncnc(Nc3ccc(Oc4cccc(C(F)(F)F)c4)c(Cl)c3)c21
Method in brief: as §1

[3] = compound: CC(C)C1=C2N=C(C=C(N2N=C1)NCC3=CC=CC=C3)NCCCCCCN
Method in brief: as §1

[4] = compound: CC1=C(C(CC(=O)N1)C2=CC=C(C=C2)C(F)(F)F)C(=O)NC3=C(C=C4C(=C3)C=NN4)F
Method in brief: as §1

[5] = compound: CC1=C(C2=C(C=C1)C(=O)C3=CC=CC=C3N2CCCN)C
Method in brief: as §1

[6] = compound: CC1=C(C=C(C=C1)NC(=O)C2=CC(=CC=C2)C(C)(C)C#N)NC3=CC4=C(C=C3)N=CN(C4=O)C
Method in brief: as §1

[7] = compound: CC1=C(C=C(C=C1)NC(=O)C2=CC(=CC=C2)N(C)C)NC(=O)C3=CC=C(C=C3)O
Method in brief: as §1

[8] = compound: CC1=CC=C(C=C1)SC2=C3C=C(SC3=CN=C2)C(=O)N
Method in brief: as §1

Chain of UniProt Q16659 (Q16659 whole entry, looked up): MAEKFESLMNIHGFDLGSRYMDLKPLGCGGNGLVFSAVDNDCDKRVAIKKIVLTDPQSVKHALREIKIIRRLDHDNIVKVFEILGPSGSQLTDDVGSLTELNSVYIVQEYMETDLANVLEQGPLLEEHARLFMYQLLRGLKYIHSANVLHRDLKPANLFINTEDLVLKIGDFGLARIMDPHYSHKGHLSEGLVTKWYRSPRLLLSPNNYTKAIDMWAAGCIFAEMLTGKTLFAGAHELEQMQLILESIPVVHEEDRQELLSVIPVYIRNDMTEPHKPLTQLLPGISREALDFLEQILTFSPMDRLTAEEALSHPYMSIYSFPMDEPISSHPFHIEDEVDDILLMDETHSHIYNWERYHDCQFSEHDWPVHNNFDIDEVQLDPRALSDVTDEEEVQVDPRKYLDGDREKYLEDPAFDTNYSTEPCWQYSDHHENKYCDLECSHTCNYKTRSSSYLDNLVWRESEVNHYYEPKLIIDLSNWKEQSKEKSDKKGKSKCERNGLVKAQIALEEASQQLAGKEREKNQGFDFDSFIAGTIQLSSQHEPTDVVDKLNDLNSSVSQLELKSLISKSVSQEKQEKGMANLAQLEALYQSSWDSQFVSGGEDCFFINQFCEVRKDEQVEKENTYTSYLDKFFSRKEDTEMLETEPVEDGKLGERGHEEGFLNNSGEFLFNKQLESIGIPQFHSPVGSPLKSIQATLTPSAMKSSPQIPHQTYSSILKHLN
Chain of UniProt P49916 (P49916 whole entry, looked up): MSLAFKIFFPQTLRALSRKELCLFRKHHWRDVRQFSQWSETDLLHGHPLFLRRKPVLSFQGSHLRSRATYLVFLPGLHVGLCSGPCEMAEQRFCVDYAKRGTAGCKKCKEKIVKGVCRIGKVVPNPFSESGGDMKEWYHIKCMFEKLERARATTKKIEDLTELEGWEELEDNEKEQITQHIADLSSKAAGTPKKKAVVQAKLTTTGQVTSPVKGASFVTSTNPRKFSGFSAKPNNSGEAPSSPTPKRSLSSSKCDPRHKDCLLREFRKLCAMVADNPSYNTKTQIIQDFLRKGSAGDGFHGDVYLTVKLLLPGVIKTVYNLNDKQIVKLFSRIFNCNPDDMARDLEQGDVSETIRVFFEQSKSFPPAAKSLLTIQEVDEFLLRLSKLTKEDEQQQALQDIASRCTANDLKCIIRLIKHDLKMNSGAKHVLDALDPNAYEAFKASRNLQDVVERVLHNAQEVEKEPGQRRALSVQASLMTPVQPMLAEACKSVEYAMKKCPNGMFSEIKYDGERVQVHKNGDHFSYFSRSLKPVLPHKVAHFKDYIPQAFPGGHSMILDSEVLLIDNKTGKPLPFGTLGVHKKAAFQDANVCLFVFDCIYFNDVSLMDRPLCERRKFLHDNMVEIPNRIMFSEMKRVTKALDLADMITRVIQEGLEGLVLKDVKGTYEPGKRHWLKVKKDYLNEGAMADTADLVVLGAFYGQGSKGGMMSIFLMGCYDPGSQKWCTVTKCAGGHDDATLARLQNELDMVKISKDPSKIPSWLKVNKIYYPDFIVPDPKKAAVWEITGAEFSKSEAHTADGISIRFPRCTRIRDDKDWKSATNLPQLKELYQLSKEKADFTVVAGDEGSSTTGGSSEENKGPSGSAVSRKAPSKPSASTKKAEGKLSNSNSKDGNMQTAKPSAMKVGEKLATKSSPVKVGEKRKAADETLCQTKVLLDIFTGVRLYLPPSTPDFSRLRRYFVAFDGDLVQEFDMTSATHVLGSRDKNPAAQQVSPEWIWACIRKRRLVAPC
Chain of UniProt Q9P2J5 (Q9P2J5 whole entry, looked up): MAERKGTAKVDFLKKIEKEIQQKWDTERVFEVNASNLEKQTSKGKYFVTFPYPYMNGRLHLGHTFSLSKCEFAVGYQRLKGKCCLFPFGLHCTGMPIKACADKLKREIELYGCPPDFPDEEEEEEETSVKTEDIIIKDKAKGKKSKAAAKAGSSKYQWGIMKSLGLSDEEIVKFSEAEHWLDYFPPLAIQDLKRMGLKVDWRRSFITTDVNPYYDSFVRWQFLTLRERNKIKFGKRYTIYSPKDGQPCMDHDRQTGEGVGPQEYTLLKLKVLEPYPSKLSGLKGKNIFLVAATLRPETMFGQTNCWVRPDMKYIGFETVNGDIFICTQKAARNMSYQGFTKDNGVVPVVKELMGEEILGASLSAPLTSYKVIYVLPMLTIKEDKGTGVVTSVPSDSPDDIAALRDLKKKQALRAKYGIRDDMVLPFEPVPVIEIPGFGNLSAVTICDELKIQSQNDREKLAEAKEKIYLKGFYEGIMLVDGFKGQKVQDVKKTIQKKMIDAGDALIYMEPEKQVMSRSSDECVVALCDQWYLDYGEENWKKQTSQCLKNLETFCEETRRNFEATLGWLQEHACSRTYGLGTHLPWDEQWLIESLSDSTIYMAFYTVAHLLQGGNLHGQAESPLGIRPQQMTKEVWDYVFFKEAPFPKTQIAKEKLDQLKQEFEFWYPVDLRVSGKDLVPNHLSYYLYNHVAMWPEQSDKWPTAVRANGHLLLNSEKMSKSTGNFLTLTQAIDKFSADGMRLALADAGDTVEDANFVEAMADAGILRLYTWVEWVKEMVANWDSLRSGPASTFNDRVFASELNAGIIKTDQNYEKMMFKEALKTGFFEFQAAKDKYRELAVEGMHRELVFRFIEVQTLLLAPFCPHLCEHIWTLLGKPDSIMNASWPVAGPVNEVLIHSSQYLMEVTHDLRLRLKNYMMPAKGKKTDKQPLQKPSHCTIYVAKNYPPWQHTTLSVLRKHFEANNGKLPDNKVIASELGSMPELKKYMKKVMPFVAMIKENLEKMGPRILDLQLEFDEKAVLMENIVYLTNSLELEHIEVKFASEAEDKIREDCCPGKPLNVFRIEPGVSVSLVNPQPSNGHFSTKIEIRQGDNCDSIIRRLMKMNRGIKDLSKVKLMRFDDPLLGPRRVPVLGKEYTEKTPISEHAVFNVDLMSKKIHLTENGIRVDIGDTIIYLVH
Chain of UniProt Q96G25 (Q96G25 whole entry, looked up): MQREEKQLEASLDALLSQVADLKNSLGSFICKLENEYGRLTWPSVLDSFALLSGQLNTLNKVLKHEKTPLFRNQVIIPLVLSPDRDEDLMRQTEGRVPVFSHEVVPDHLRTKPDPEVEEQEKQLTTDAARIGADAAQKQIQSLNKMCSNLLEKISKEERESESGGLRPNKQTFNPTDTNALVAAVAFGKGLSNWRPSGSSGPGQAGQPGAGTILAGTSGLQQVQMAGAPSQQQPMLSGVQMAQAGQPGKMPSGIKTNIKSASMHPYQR
Chain of UniProt Q86V48 (Q86V48 whole entry, looked up): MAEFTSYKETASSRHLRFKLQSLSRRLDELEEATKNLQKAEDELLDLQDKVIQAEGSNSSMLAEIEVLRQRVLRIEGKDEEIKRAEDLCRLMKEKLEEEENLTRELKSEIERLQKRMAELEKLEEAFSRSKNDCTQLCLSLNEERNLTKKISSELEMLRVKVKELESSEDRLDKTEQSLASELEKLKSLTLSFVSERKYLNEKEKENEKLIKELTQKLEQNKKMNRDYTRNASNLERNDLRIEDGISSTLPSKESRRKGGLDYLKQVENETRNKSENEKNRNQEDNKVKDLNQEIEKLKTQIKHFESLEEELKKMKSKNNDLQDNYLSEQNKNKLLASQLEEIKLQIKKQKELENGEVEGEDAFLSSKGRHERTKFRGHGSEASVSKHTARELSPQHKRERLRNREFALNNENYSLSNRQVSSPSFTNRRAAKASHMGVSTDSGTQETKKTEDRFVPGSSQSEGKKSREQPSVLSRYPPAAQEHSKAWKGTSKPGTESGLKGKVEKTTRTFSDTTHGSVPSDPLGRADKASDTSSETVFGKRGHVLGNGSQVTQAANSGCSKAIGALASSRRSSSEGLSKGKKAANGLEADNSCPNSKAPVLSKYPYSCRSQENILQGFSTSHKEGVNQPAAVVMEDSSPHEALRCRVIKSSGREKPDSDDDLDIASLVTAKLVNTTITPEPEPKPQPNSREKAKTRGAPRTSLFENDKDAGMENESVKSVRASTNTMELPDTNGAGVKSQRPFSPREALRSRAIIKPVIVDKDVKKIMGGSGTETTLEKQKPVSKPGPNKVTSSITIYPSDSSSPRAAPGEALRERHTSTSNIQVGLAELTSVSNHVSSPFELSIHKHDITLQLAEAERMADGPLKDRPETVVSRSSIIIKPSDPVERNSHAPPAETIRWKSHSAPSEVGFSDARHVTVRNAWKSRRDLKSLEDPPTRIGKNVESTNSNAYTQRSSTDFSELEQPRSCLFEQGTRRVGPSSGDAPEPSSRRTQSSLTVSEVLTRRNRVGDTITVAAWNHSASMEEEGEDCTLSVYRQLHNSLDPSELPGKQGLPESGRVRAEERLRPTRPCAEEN
Chain of UniProt Q9NX58 (Q9NX58 whole entry, looked up): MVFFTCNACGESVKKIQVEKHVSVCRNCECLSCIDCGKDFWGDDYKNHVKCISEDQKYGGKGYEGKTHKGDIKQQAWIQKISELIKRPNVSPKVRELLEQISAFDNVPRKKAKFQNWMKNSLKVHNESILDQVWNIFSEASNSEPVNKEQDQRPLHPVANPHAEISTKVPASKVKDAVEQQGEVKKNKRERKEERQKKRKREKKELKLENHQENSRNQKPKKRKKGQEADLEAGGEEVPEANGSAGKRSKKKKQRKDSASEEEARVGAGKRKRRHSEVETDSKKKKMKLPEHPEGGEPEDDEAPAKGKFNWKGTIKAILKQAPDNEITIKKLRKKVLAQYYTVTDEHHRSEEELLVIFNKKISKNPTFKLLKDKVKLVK
Chain of UniProt Q16539 (Q16539 whole entry, looked up): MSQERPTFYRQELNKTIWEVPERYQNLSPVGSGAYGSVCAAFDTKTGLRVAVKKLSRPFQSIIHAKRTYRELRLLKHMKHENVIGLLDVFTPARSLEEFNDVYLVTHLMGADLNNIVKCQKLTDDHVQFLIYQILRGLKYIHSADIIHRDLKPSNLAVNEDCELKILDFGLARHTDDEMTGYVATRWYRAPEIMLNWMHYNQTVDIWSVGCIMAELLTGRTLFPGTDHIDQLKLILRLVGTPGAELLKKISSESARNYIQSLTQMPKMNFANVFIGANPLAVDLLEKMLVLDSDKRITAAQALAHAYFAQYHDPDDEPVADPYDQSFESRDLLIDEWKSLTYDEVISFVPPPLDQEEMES

Target	log2 fold change (ibrutinib)	log2 fold change [1]	log2 fold change (ralimetinib)	log2 fold change [2]	log2 fold change [3]	log2 fold change [4]	log2 fold change [5]	log2 fold change [6]	log2 fold change [7]	log2 fold change [8]
MAD2L1BP isoform 3 (UniProt Q15013)	-0.016	-0.099	0.038	0.015	-0.037	0.107	-0.054	0.005	-0.011	-0.05
LRRC40 (UniProt Q9H9A6)	0.017	0.011	0.019	0.025	-0.011	0.015	0.002	-0.073	0.01	-0.007
MAST4 (UniProt O15021)	0.019	0.423 (active)	0.04	0.061	-0.032	-0.075	0.032	-0.173	-0.023	0.049
LUZP1 (UniProt Q86V48)	0.002	-0.002	0.003	-0.012	0.016	-0.006	0.012	0.011	-0.002	0.017
KIF15 (UniProt Q9NS87)	-0.017	0.006	0.008	-0.022	0.01	0.022	-0.027	0.02	0.036	-0.015
LSG1 (UniProt Q9H089)	-0.083	-0.033	0.026	0.052	0.032	0.004	-0.187	0.012	0.013	0.031
KIF4B (UniProt Q2VIQ3)	0.027	0.005	0.004	-0.03	0.013	0.04	-0.018	0.01	0.002	-0.036
MED16 (UniProt Q9Y2X0)	-0.113	-0.012	0.057	0.046	-0.014	0.021	-0.01	-0.038	-0.018	0.005
KLHL36 (UniProt Q8N4N3)	0.002	-0.047	0.092	-0.028	0.053	-0.008	-0.085	-0.005	-0.098	-0.003
MRPL19 (UniProt P49406)	0.067	0.027	0.034	-0.057	0.029	-0.021	0.01	-0.013	0.023	-0.002
MED8 isoform 2 (UniProt Q96G25)	0.109	0.024	0.012	0.036	0.006	-0.03	-0.001	-0.005	-0.05	-0.058
MRPL27 (UniProt Q9P0M9)	-0.046	-0.057	0.023	-0.025	0.106	0.002	-0.195	-0.028	0.1	0.079
LYAR (UniProt Q9NX58)	-0.009	-0.035	-0.011	0.016	0.004	0.03	-0.012	0.016	0.015	0.038
LRCH3 (UniProt Q96II8)	-0.052	-0.016	-0.004	-0.017	0.015	-0.015	-0.025	0.047	0.07	0.034
LBR (UniProt Q14739)	0.034	-0.01	0.019	-0.121	-0.029	0.018	0.065	-0.089	-0.026	-0.036
MAP3K4 (UniProt Q9Y6R4)	0.046	0.19	0	0.005	-0.039	-0.015	-0.012	-0.006	-0.001	-0.027

Target	log2 fold change (ibrutinib)	log2 fold change [1]	log2 fold change (ralimetinib)	log2 fold change [2]	log2 fold change [3]	log2 fold change [4]	log2 fold change [5]	log2 fold change [6]	log2 fold change [7]	log2 fold change [8]
MAPK6 (UniProt Q16659)	0.07	0.025	0.004	-0.05	0.012	0	0	-0.006	0.029	0.021
LETM1 (UniProt O95202)	-0.006	-0.001	0.007	0.002	0.045	-0.026	0.026	0.036	0	0.037
LIG3 (UniProt P49916)	-0.006	0.007	0.063	0.023	-0.002	-0.018	0.04	-0.015	0.028	0.015
MBD2 (UniProt Q9UBB5)	0.013	0.018	-0.043	-0.03	0.016	-0.013	-0.017	-0.053	-0.048	0.007
KNSTRN (UniProt Q9Y448)	-0.017	0.018	0.027	0.081	-0.008	0.022	-0.023	-0.032	0	0.002
LAP3 (UniProt P28838)	0.043	-0.03	-0.05	-0.103	0	-0.024	-0.042	0.117	-0.009	-0.018
MPP1 (UniProt Q00013)	0.035	0.011	-0.01	-0.002	0.02	-0.019	0.018	0.022	0.012	-0.004
MAPK14 isoform 2 (UniProt Q16539)	0.03	0.249	0.97 (active)	-0.047	-0.003	0.02	-0.027	0.973 (active)	0.419	0.011
KRR1 (UniProt Q13601)	0.037	0.009	0.035	0.042	-0.04	0.041	-0.032	0.144	0.093	-0.027
MORC2 (UniProt Q9Y6X9)	0.065	0.02	0.054	-0.035	-0.039	-0.001	-0.026	-0.037	0.072	0.004
MED14 (UniProt O60244)	0.002	-0.013	0.017	-0.022	0.01	0.021	-0.029	-0.019	0.013	0.018
MCUB (UniProt Q9NWR8)	0.127	0.013	0.054	0.045	-0.063	0.039	-0.219	0.443 (active)	0.04	0.204
MAP4 isoform 5 (UniProt P27816)	0.172	0.027	-0.1	-0.166	0.03	0.048	0.019	0.012	0.082	0.047
KLHL12 isoform 2 (UniProt Q53G59)	0.156	0.067	0.123	-0.032	0.073	0.026	-0.041	-0.066	0	0.007
LARS (UniProt Q9P2J5)	-0.021	-0.003	0.023	0.048	0.021	-0.001	-0.017	-0.041	0.029	0.022
